Reference: PubChem BioAssay (Tox21)
Records with an inconclusive call do not appear. A call without a number means that no potency is given here. The source holds several records for some structures; these can differ, active in one and inactive in another. Activity calls are given as the source filed them. Unless noted, calls come from the whole dose curve.

Assays:
[1] = qHTS assay to identify small molecule antagonists of the sonic hedgehog signaling (Shh) pathway (AID 1259369); note: nearly all actives have a fitted effect of over 45% in size; note: potency is the fitted concentration of half-maximal effect
Procedure, shortened: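 NIH/3T3-derived Gli1-Luc reporter cells plated 4 h, dosed with compound, then stimulated with conditioned medium for 24 h at 37 C. Firefly luciferase luminescence read after 30 min with detection reagent at room temperature.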

[2] = target: Estrogen receptor beta (Homo sapiens) (UniProt Q92731); assay: qHTS assay to identify small molecule agonists of the estrogen receptor beta (ER-beta) signaling pathway (AID 1259377; active = well fitted activation curve with a large enough effect in the signal ratio in the repeat runs, not every such curve was filed as active; the % refers to the signal ratio)
Procedure, shortened: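 Screening used GripTite ER-beta-UAS-bla cells held in 2% charcoal-stripped FBS medium. After overnight (16 hr) compound incubation at 37C, beta-lactamase activity was detected with a FRET substrate by fluorescence.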

[3] = qHTS assay to identify small molecule agonists of the androgen receptor (AR) signaling pathway in the presence of an antagonist - cell viability counter screen (AID 1259379; active = well fitted curve in the direction sought with a large enough effect in the repeat runs; an effect the other way counts as inactive or inconclusive;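 note: MDA-kb2 human breast cancer cells carrying an MMTV luciferase reporter; series mostly up to about 92 µM; nearly all actives have a fitted effect of over 25% in size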)
Procedure, shortened: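 MDA-kb2 cells (MMTV-luciferase, AR/GR), 3,000/well, 5 h attachment, then 3.0 µM nilutamide (final) and compounds at 15 concentrations. Viability by CellTiter-Fluor fluorescence after 16 h at 37 °C, 0% CO2, in the reporter wells.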

[4] = qHTS assay to identify small molecule agonists of the estrogen receptor beta (ER-beta) signaling pathway - cell viability counter screen (AID 1259380; active = well fitted curve in the direction sought with a large enough effect in the repeat runs; an effect the other way counts as inactive or inconclusive; note: nearly all actives have a fitted effect of over 30% in size; note: potency is the fitted concentration of half-maximal effect)
Procedure, shortened: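 ER-beta-UAS-bla HEK293T cells in medium with 2% charcoal-stripped FBS, pre-incubated 6 hr, then treated 16 hr at 37C. Cytotoxicity read in the same wells by CellTiter-Glo luminescence after 30 min at room temperature.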

[5] = qHTS assay to identify small molecule antagonists of the estrogen receptor beta (ER-beta) signaling pathway - cell viability counter screen (AID 1259382; active = well fitted curve in the direction sought with a large enough effect in the repeat runs; an effect the other way counts as inactive or inconclusive; note: series mostly up to about 92 µM; nearly all actives have a fitted effect of over 55% in size)
Procedure, shortened: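 ER-beta-UAS-bla HEK293T cells in 2% charcoal-stripped FBS medium, treated with compound plus 1 nM 17-beta-estradiol for 16 h at 37C. Viability read by CellTiter-Glo luminescence after 30 min at room temperature in the same wells.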

[6] = qHTS assay to identify small molecule agonists or antagonists of the thyroid stimulating hormone receptor (TSHR) signaling pathway - wild type cell line counter screen (AID 1259384)
Procedure, shortened: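 Wild-type Hek293 cells, 800/well, 18 h at 37C, then compound with Ro20-1724 for 30 min RT. cAMP by HTRF (cAMP-d2/anti-cAMP cryptate), 1 h RT, fluorescence read. 15 concentrations, triplicates.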

[7] = target: Thyrotropin receptor (Homo sapiens) (UniProt P16473); assay: qHTS assay to identify small molecule antagonists of the thyroid stimulating hormone receptor (TSHR) signaling pathway (AID 1259385); note: nearly all actives have a fitted effect of over 20% in size
Procedure, shortened: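 TSHR-HEK293 cells (800/well) plated 18 h, then compounds with Ro20-1724 and TSH at 1.5 ng/mL final, 30 min at room temperature. cAMP quantified by HTRF (cAMP-d2/anti-cAMP-cryptate, 1 h); 15 concentrations in triplicate.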

[8] = qHTS assay to identify small molecule agonists of the estrogen receptor alpha (ER-alpha) signaling pathway in the presence of an antagonist - cell viability counter screen (AID 1259386; active = well fitted curve in the direction sought with a large enough effect in the repeat runs; an effect the other way counts as inactive or inconclusive;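 note: series mostly up to about 92 µM; cells exposed to compounds for 22 h at 37 °C before the viability read; nearly all actives have a fitted effect of over 30% in size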)
Procedure, shortened: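 Cell viability in VM7Luc4E2 cells (endogenous full-length ER-alpha) measured by CellTiter-Fluor fluorescence in the same wells as the luciferase screen. Cells pre-cultured 5 days in charcoal-stripped serum, then treated 22 h with compounds at 15 concentrations plus 10.0nM ICI-182,780.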

[9] = target: Progesterone receptor (Homo sapiens) (UniProt P06401); assay: qHTS assay to identify small molecule antagonists of the progesterone receptor (PR) signaling pathway (AID 1346795; active = well fitted inhibition curve with a large enough effect in the signal ratio in the repeat runs, not every such curve was filed as active; the % refers to the signal ratio)
Procedure, shortened: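 Screening used a GripTite HEK293T line with PR-responsive UAS-beta-lactamase. Cells were challenged with compound in the presence of 1 nM R5020 final for 16 hr at 37C; B/G FRET substrate, 2 hr room temperature, fluorescence.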

[10] = qHTS assay to identify small molecule antagonists of the progesterone receptor (PR) signaling pathway - cell viability counter screen (AID 1346798; active = well fitted curve in the direction sought with a large enough effect in the repeat runs; an effect the other way counts as inactive or inconclusive; note: series mostly up to about 92 µM; nearly all actives have a fitted effect of over 50% in size)
Procedure, shortened: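 Measures cytotoxicity in parallel with the PR antagonist reporter read: HEK293T PR-UAS-bla cells get compound and R5020 for 16 hr, and remaining viable cells are quantified by CellTiter-Glo luminescence.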

[11] = qHTS assay to identify small molecule agonists of the progesterone receptor (PR) signaling pathway - cell viability counter screen (AID 1346799); note: nearly all actives have a fitted effect of over 45% in size; note: potency is the fitted concentration of half-maximal effect
Procedure, shortened: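 Using the same plates as the PR reporter screen, HEK293T PR-UAS-bla cells received compounds for 16 hr at 37C and were then lysed with CellTiter-Glo; luminescence was read 30 min later at room temperature.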

[12] = qHTS assay to identify small molecule agonists of the TGF-beta/Smad signaling pathway (AID 1346859; active = well fitted activation curve with a large enough effect in the signal ratio in the repeat runs, not every such curve was filed as active; the % refers to the signal ratio; note: series mostly up to about 77 µM)
Procedure, shortened: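 Beta-lactamase reporter activity downstream of Smad binding elements was measured in stably transfected HEK 293T cells; compounds were incubated for 5 hr, substrate for 2 hr at room temperature.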

[13] = target: Thyrotropin-releasing hormone receptor (Homo sapiens) (UniProt P34981); assay: qHTS assay to identify small molecule antagonists of the thyrotropin-releasing hormone receptor (TRHR) signaling pathway (AID 1346877; active = well fitted inhibition curve with a large enough effect in the repeat runs, not every such curve was filed as active; note: series mostly up to about 51 µM)
Procedure, shortened: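 TRHR-expressing HEK293 cells loaded with calcium dye for 2 h at 37 C; compounds pre-incubated 5 min at room temperature before TRH challenge at 1 nM final. Intracellular calcium fluorescence read kinetically for 3 min; 15 concentrations in triplicate.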

[14] = target: Thyrotropin-releasing hormone receptor (Homo sapiens) (UniProt P34981); assay: qHTS assay to identify small molecule agonists of the thyrotropin-releasing hormone receptor (TRHR) signaling pathway (AID 1346891); note: series mostly up to about 58 µM
Procedure, shortened: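 Overnight-plated (18 h, 37 °C, 5% CO2) TRHR-Hek293 cells; 2 h calcium dye at 37 °C; compound in DMSO; 3-min kinetic fluorescence read.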

[15] = target: Estrogen receptor beta (Homo sapiens) (UniProt Q92731); assay: qHTS assay to identify small molecule antagonists of the estrogen receptor beta (ER-beta) signaling pathway (AID 1259378; active = well fitted inhibition curve with a large enough effect in the signal ratio in the repeat runs, not every such curve was filed as active; the % refers to the signal ratio)
Procedure, shortened: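 ER-beta-UAS-bla HEK293T cells in 2% charcoal-stripped FBS medium treated with compound plus 1nM final 17-beta-estradiol for 16 hr at 37C. Beta-lactamase reporter read by FRET substrate fluorescence after 2 hours at room temperature.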

[16] = target: Androgen receptor (Homo sapiens) (UniProt P10275); assay: qHTS assay to identify small molecule agonists of the androgen receptor (AR) signaling pathway in the presence of an antagonist (AID 1259381); note: nearly all actives have a fitted effect of over 15% in size
Procedure, shortened: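 MDA-kb2 cells carrying MMTV-luciferase (AR/GR responsive), 3,000 cells/well, co-treated with 3.0 uM nilutamide final. Compounds at 15 concentrations, 16 hr at 37C without CO2. Luciferase luminescence read after 30 min with ONE-Glo.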

[17] = target: Estrogen receptor (Homo sapiens) (UniProt P03372); assay: qHTS assay to identify small molecule agonists of the estrogen receptor alpha (ER-alpha) signaling pathway in the presence of an antagonist (AID 1259383); note: top concentration of the series differs between compounds; nearly all actives have a fitted effect of over 15% in size
Procedure, shortened: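 VM7Luc4E2 cells express endogenous full-length ER-alpha with an ERE-luciferase reporter and were hormone-deprived for 5 days. Compounds at 15 concentrations were added with 10.0nM ICI-182,780 for 22hr at 37C. Luminescence was read with ONE-Glo.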

[18] = qHTS assay to identify small molecule antagonists of the TGF-beta/Smad signaling pathway - cell viability counter screen (AID 1346824; active = well fitted curve in the direction sought with a large enough effect in the repeat runs; an effect the other way counts as inactive or inconclusive; note: nearly all actives have a fitted effect of over 50% in size)
Procedure, shortened: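 SBE-bla HEK 293T cells, incubated overnight, then compound plus 0.25 ng/mL TGF-beta1 (stock added) for 5 hr at 37 C. Viability was read in the same wells by CellTiter-Glo luminescence after 30 min at room temperature.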

[19] = qHTS assay to identify small molecule agonists of the TGF-beta/Smad signaling pathway - cell viability counter screen (AID 1346829; active = well fitted curve in the direction sought with a large enough effect in the repeat runs; an effect the other way counts as inactive or inconclusive; note: top concentration of the series differs between compounds; nearly all actives have a fitted effect of over 45% in size)
Procedure, shortened: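 Compound-treated SBE-bla HEK 293T cells (5 hr, 37 C) were assessed for viability with CellTiter-Glo in parallel with the reporter read.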

[20] = target: Progesterone receptor (Homo sapiens) (UniProt P06401); assay: qHTS assay to identify small molecule agonists of the progesterone receptor (PR) signaling pathway (AID 1346784); note: nearly all actives have a fitted effect of over 30% in size
Procedure, shortened: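 Seed PR-UAS-bla HEK 293T cells (2% charcoal-stripped FBS), incubate 6 hr at 37C; add compounds in DMSO, 16 hr at 37C; add LiveBLAzer B/G substrate, 2 hr RT; read fluorescence intensity.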

Chain of Thyrotropin-releasing hormone receptor (Homo sapiens) (P34981 whole entry, looked up): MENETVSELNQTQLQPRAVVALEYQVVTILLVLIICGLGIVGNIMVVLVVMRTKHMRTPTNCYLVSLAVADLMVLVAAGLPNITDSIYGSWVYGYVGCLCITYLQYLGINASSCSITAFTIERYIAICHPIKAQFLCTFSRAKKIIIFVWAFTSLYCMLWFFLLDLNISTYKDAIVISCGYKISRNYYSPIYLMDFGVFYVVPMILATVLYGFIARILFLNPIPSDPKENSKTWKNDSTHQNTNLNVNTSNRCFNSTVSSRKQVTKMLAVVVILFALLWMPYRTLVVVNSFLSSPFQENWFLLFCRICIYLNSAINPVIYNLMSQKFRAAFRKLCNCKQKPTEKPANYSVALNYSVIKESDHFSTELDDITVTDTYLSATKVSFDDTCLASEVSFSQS
Chain of Estrogen receptor beta (Homo sapiens) (Q92731 whole entry, looked up): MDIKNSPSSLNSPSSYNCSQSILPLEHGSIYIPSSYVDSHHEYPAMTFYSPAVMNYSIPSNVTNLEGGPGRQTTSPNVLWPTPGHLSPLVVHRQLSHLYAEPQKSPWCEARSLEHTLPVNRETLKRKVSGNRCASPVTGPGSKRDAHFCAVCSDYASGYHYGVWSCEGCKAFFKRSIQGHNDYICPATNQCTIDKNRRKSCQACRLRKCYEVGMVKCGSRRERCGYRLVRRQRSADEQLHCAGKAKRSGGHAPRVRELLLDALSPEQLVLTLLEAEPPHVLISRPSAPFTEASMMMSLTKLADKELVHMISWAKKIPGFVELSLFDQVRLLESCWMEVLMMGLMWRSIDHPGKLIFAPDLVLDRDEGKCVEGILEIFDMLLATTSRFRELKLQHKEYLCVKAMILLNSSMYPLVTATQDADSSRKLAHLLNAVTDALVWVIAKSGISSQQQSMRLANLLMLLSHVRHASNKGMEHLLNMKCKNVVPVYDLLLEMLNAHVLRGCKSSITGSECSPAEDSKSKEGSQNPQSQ
Chain of Thyrotropin receptor (Homo sapiens) (P16473 whole entry, looked up): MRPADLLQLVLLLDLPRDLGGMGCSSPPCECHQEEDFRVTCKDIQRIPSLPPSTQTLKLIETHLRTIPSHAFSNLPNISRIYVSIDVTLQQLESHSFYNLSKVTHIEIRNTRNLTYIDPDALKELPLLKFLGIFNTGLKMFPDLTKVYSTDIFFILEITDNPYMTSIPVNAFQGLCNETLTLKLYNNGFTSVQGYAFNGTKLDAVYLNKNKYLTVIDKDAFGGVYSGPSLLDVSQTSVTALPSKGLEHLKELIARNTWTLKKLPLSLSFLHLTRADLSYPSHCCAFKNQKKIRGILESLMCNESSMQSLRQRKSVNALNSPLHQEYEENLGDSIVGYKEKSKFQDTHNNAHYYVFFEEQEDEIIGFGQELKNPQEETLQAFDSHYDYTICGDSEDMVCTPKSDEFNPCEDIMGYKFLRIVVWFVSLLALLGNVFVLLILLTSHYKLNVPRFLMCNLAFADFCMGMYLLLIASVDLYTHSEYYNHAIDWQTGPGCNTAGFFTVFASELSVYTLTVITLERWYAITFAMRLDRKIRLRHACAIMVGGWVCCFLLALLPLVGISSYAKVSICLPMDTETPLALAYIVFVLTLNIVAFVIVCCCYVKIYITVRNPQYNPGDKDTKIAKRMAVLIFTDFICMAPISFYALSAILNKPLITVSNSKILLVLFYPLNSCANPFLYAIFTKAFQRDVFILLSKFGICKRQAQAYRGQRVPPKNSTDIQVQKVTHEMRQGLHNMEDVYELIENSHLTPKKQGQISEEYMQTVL
Chain of Estrogen receptor (Homo sapiens) (P03372 whole entry, looked up): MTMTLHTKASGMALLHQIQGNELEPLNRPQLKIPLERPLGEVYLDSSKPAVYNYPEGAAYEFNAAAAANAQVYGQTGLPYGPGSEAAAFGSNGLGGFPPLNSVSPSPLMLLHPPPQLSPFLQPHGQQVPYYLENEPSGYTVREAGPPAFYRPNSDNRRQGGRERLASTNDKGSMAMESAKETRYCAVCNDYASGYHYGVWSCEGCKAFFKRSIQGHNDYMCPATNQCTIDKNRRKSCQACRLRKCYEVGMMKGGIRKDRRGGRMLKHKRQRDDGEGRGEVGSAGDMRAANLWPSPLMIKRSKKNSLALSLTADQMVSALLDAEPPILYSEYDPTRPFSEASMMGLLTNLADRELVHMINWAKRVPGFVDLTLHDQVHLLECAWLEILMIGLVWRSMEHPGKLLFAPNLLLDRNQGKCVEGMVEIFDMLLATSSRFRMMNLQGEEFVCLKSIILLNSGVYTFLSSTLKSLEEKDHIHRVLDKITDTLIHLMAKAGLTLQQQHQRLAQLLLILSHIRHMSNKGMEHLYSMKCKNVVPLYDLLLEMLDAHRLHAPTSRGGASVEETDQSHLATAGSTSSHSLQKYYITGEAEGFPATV
Chain of Progesterone receptor (Homo sapiens) (P06401 whole entry, looked up): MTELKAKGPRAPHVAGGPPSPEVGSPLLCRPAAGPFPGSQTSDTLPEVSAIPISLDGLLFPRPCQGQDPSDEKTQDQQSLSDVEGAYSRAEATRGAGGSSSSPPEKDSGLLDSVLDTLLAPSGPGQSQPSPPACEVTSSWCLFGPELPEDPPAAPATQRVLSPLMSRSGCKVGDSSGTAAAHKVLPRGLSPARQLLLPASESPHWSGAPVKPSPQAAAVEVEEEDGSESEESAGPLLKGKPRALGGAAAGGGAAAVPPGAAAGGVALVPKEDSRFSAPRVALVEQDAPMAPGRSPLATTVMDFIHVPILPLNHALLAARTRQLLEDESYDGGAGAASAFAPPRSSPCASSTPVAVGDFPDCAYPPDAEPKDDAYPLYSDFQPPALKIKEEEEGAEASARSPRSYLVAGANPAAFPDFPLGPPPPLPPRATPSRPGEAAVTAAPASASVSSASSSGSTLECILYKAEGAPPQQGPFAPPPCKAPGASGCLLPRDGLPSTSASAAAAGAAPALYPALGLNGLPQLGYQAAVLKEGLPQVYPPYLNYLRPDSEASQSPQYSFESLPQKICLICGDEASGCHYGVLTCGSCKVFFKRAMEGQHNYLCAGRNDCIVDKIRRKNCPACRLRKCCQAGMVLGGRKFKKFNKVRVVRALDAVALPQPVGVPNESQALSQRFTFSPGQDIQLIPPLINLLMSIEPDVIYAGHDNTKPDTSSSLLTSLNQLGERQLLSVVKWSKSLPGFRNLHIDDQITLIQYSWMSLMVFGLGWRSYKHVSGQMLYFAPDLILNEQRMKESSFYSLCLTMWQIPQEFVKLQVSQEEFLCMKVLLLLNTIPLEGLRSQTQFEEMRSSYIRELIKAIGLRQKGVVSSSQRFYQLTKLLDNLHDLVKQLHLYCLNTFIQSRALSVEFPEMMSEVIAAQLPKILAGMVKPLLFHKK
Chain of Androgen receptor (Homo sapiens) (P10275 whole entry, looked up): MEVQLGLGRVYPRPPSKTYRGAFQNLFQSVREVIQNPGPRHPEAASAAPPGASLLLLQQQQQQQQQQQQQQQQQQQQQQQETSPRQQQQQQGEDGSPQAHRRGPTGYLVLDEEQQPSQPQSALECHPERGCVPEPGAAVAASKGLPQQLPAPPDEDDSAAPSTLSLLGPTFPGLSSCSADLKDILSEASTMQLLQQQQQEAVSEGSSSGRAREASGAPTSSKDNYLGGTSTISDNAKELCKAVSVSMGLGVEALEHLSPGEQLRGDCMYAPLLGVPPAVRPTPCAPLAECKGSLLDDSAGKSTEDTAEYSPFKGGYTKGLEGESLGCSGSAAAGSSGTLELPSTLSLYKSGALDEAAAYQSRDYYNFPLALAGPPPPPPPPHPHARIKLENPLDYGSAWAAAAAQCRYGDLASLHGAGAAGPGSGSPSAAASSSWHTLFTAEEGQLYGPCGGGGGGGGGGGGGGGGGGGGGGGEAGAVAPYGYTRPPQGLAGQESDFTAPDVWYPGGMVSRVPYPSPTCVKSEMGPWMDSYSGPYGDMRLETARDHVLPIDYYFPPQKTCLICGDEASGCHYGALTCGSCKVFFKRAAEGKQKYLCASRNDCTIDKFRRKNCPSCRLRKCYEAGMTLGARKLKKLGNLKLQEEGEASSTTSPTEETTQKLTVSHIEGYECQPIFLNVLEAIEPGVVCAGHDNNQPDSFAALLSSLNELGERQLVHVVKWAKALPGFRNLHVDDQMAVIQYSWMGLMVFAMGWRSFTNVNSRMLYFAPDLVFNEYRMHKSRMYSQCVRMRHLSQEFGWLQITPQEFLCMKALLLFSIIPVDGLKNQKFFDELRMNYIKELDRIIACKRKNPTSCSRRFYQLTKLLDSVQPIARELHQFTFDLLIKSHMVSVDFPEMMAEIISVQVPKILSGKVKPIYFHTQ

Q: What does the source list for `O=C(O)CCN(C1(C(=O)NO)CCCC1)S(=O)(=O)c1ccc(Oc2ccc(F)cc2)cc1`?
A: Potency [1]: inactive; Potency [2]: inactive; Potency [3]: inactive; Potency [4]: inactive; Potency [5]: inactive; outcome [6]: inactive; Potency [7]: inactive; Potency [8]: inactive; Potency [9]: inactive; Potency [10]: inactive; Potency [11]: inactive; Potency [12]: inactive; Potency [13]: inactive; outcome [14]: inactive

Q: What does the source list for `Fc1ccc(C(c2ccc(F)cc2)N2CCNCC2)cc1`?
A: Potency [1]: 2.98 µM (active); Potency [2]: inactive; Potency [15]: inactive; outcome [16]: inactive; Potency [5]: inactive; Potency [17]: inactive; outcome [6]: inactive; Potency [7]: inactive; Potency [8]: inactive; Potency [9]: inactive; Potency [18]: inactive; Potency [12]: inactive; Potency [13]: inactive; outcome [14]: inactive

Q: What does the source list for `O=c1[nH]c(=O)n([C@H]2C[C@H](O)[C@@H](CO)O2)cc1F`?
A: Potency [1]: inactive; Potency [2]: inactive; Potency [3]: inactive; Potency [4]: 150 nM (active); Potency [17]: inactive; outcome [6]: inactive; Potency [7]: inactive; Potency [8]: inactive; Potency [9]: inactive; Potency [10]: inactive; Potency [18]: inactive; Potency [19]: inactive; Potency [12]: inactive; Potency [13]: inactive; outcome [14]: inactive

Q: With `CCC(=O)OC(=O)CC` as the compound, how does the Potency [1] read?
A: inactive

Q: And the Potency [15]?
A: inactive

Q: And the Potency [3]?
A: inactive

Q: What about the Potency [5] of the same compound?
A: inactive

Q: And the Potency [17]?
A: inactive

Q: What about the outcome [6] of the same compound?
A: inactive

Q: And the Potency [7]?
A: inactive

Q: What about the Potency [8] of the same compound?
A: inactive

Q: And the Potency [9]?
A: inactive

Q: What about the Potency [10] of the same compound?
A: inactive

Q: And the Potency [11]?
A: 54000 nM (active)

Q: What about the Potency [18] of the same compound?
A: inactive

Q: And the Potency [19]?
A: inactive

Q: And the Potency [12]?
A: inactive

Q: And the Potency [13]?
A: inactive

Q: And the outcome [14]?
A: inactive

Q: What does the source list for `Oc1ccccc1O`?
A: Potency [1]: 874 nM (active) and inactive; Potency [15]: inactive; Potency [3]: inactive; Potency [4]: inactive; Potency [5]: inactive; outcome [6]: inactive; Potency [7]: inactive; Potency [8]: inactive; Potency [20]: inactive; Potency [18]: inactive; Potency [19]: inactive; Potency [12]: inactive; Potency [13]: inactive; outcome [14]: inactive

Q: Which results are given for `O=C(O)c1cccc(C(F)(F)F)c1`?
A: Potency [1]: inactive; Potency [3]: inactive; Potency [4]: inactive; Potency [5]: inactive; Potency [17]: inactive; outcome [6]: inactive; Potency [7]: inactive; Potency [8]: inactive; Potency [9]: inactive; Potency [10]: inactive; Potency [11]: inactive; Potency [18]: inactive; Potency [19]: inactive; Potency [12]: inactive

Q: What does the source list for `CCCCCCCCCCC[C@@H](C[C@@H]1OC(=O)[C@H]1CCCCCC)OC(=O)[C@H](CC(C)C)NC=O`?
A: Potency [1]: inactive; Potency [3]: inactive; Potency [4]: inactive; Potency [5]: inactive; Potency [17]: inactive; outcome [6]: inactive; Potency [7]: inactive; Potency [8]: inactive; Potency [20]: inactive; Potency [10]: inactive; Potency [18]: inactive; Potency [19]: inactive; Potency [12]: inactive; Potency [13]: inactive; outcome [14]: inactive
